From PubChem
JMJD2A Tudor – blocks the human JMJD2A Tudor domain; AlphaScreen JMJD2A-Tudor / H3K4me3 peptide binding; Potency, µM (highest dose often 114 µM), without a hit: at the highest dose activity change, negative = inhibition, hits mostly inhibitors; actives 4.4% (n = 390,000); AID 504339; further: on the % scale 0 is the no-effect control and ±100 the full control effect; nearly all actives have a fitted effect of over 50% in size
G9a inh – inhibitors of human histone lysine methyltransferase G9a; G9a H3K9 monomethylation, AlphaScreen, 2 h; Potency, µM (doses to about 102 µM), without a hit: top-dose activity, negative = inhibition, actives largely listed as inhibitors; actives 8.8% (n = 350,000); further: on the % scale 0 is the no-effect control and ±100 the full control effect; nearly all actives have a fitted effect of over 75% in size
Target sequence (Q96KQ7 913-1193 limits assumed): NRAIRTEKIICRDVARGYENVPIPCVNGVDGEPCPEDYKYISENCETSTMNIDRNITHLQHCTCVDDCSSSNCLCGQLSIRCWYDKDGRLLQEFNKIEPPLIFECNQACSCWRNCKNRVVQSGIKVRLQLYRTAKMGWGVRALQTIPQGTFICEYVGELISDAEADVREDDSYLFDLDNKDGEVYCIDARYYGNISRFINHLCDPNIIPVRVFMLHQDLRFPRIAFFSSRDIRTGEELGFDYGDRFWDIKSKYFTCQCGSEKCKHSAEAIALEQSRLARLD
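AlphaScreen read-out: biotin-H3K9 peptide (500 nM) methylation by 20 nM enzyme with 20 uM SAM, 2 h at room temperature after 15 min compound preincubation; anti-monomethyl H3K9 antibody plus donor/acceptor beads, 10 min dark.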
BAZ2B inh – blocks human BAZ2B; AlphaScreen BAZ2B-H3K14Ac peptide displacement; Potency, µM (titrated, usually from 114 µM), inactives show at the top dose activity change, negative = inhibition, actives largely listed as inhibitors; actives 4.4% (n = 360,000); further: on the % scale 0 is the no-effect control and ±100 the full control effect; nearly all actives have a fitted effect of over 60% in size
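AlphaScreen displacement: compounds (up to 110uM) incubated 30 min at room temperature with a preformed 50 nM BAZ2B/50 nM biotinylated H3K14Ac peptide complex in PBS pH 7.4 with Tween-20. Donor and acceptor beads at 10 ug/mL final added, 20 min light-protected before reading.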
L3MBTL1 block – L3MBTL1 (human) inhibition. Q9Y468. AlphaScreen L3MBTL1–H3K9me1 peptide binding. Potency, µM (titrated, usually from 57.1 µM), for the others: top-dose activity, negative = inhibition, actives largely listed as inhibitors. actives 0.66% (n = 230,000). AID 485360; further: on the % scale 0 is the no-effect control and ±100 the full control effect; nearly all actives have a fitted effect of over 60% in size
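Displacement of a biotinylated histone H3(1-15) peptide monomethylated at Lys9 (75 nM) from L3MBTL1 (50 nM) was measured by AlphaScreen after a 30 min room-temperature compound incubation; cefsulodin titration served as intraplate control.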
HP1b binding inh – HP1-beta chromodomain-methylated histone interaction inhibition. AlphaScreen HP1-beta / biotin-H3K9me3 peptide binding. Potency, µM (top dose mostly 114 µM), inactives show at the highest dose activity change, negative = inhibition, actives largely listed as inhibitors. P83916. actives 0.56% (n = 390,000). AID 540317; further: nearly all actives have a fitted effect of over 70% in size
Target sequence (P83916 whole entry, looked up): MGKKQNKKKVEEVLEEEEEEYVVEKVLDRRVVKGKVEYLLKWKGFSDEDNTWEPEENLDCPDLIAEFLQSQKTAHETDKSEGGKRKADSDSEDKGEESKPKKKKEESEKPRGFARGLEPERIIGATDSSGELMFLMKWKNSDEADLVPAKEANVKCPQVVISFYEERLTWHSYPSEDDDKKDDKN
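AlphaScreen: HP1-beta (50 nM) preformed 30 min with biotin-H3(1-18)K9me3 peptide (50 nM) in PBS pH 7.4, 0.01% Tween-20. Compound added for 30 min at RT, then streptavidin donor/nickel chelate acceptor beads (10 ug/mL) for 30 min.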
Active calls of the source: *; ? = inconclusive; · = no result shown; [ ] = remark or other dose. An excerpt weighted towards active compounds, which were near 11% of everything screened. The call rests on the fitted dose curve; in most records, active means well fitted inhibition curve with a large enough effect; inconclusive means small, poorly fitted or top-dose-only effect; inactive means no such curve, though single readings can be large or run the other way. Potency means the concentration at half of the fitted maximal effect.

SMILES | JMJD2A Tudor | G9a inh | BAZ2B inh | L3MBTL1 block | HP1b binding inh
O=[N+]([O-])c1cc(-c2nc(-c3ccccc3)no2)ccc1N1CCN(c2ccccc2)CC1 | -12% | ? | -2% | · | 29%
O=c1oc2ccc(F)cc2cc1-c1nc(-c2cccs2)no1 | -18% | -1%[59 µM] | -15% | · | 23%
CCC(=O)Nc1ccc(CC)cc1-c1nc2ccccc2n(CC(=O)Nc2cccc(Cl)c2)c1=O | -14% | -8%[59 µM] | 3% | · | 31%
COc1ccc(C2(CNC(=O)c3cccc([N+](=O)[O-])c3)CCOCC2)cc1OC | 56µM* | -4%[59 µM] | 10% | -8% | 0%
COc1ccccc1/C=C/C=N/N1CCN(Cc2ccc(Cl)cc2)CC1 | 45µM* | ? | 32µM* | -27% | 40µM*
Cc1noc(-c2ccc(NCc3ccccc3)c([N+](=O)[O-])c2)n1 | -8% | -9%[59 µM] | -2% | · | 29%
O=[N+]([O-])c1ccc(O)c(/C=N/NC(=S)Nc2ccc(Cl)cc2Cl)c1 | 79µM* | · | 32µM* | · | -13%
CCN(Cc1ccccc1)C(=O)C1CCC(CNc2c(N3CCOCC3)c(=O)c2=O)CC1 (stereo not drawn) | -17% | ? | 8% | · | 26%
Cc1ccc2nc(N(CCCN(C)C)C(=O)c3ccc(S(=O)(=O)N(C)C)cc3)sc2c1 | -4% | ? | -11% | -9% | 18%
CCN1CCN(c2ccc(S(=O)(=O)N3CCOCC3)cc2NC(=O)CC(C)C)CC1 | -10% | 0%[12.7 µM] | -23% | 4% | 44%
CCOC(=O)c1cccc(NC(=O)c2cnc3sc(N4CCOCC4)nn3c2=O)c1 | -14% | 0%[59 µM] | -2% | · | 32%
CN(C)c1ccc(CNC(=O)CCNS(=O)(=O)c2cc(Br)cnc2N)cc1 | 32µM* | 35µM* | -32% | · | 0%
CCC(c1nnnn1Cc1ccc(OC)cc1)N1CCN(c2ccc(OC)cc2)CC1 (stereo not drawn) | ? | · | 35µM* | -20% | ?
COc1cccc(Cn2ncc3c4sc(SC)cc4n(C)c3c2=O)c1 | 1% | · | · | · | ·
Cc1cccc(-c2cc3nc4c(c(NCc5ccco5)n3n2)CCCC4)c1 | 79µM* | 0%[59 µM] | -7% | -8% | -13%
COc1ccc(OC)c(-c2nnc3n2N=C(c2ccc(OC)c(OC)c2)CS3)c1 | -19% | -47%[12.7 µM] | -29% | 1% | 37%
Cc1nn(Cc2ccc(F)cc2)c2sc(C(=O)Nc3nccs3)cc12 | -6% | -10%[59 µM] | 2% | 4% | 46%
CCOc1ccc(N=C2C(=O)Nc3ccc(C)c(Br)c32)cc1 | ? | ? | 35µM* | · | ?
CC(=O)Nc1ccc(SCC(=O)Nc2oc(C)c3c(C)n[nH]c(=O)c23)cc1 | -7% | 50µM* | 1% | -5% | 50%
Cc1cc(C)c(NC(=O)Cn2c(=O)n(CC3CCCO3)c(=O)c3ccccc32)c(C)c1 (stereo not drawn) | -10% | 3%[59 µM] | -1% | · | 21%
OCCNCCOc1ccccc1F | -7% | -1%[59 µM] | 0% | 9% | 33%
Cc1cc(=O)[nH]c(SCC(=O)c2ccc(O)c(O)c2)n1 | -8% | 7.9µM* | 56µM* | ? | 7%
Cc1cccc(-c2nnn3c2nc(NCc2ccccc2)c2ccccc23)c1 | -14% | 6%[59 µM] | 0% | · | 31%
c1ccc(-c2ccc(-c3cnc4n3CCCCC4)cc2)cc1 | 56µM* | 18µM* | 50µM* | · | -43%
Cc1cc(/N=C/C=C2\N(C)c3ccccc3C2(C)C)n(CCC#N)n1 | ? | 50µM* | ? | -10% | 0%
SMILES | JMJD2A Tudor | G9a inh | BAZ2B inh | L3MBTL1 block | HP1b binding inh
CN(C(=O)CSc1nc2ccc(NC(=O)CCc3ccccc3)cc2s1)c1ccccc1 | -14% | -2%[59 µM] | -13% | · | 29%
COc1ccc(S(=O)(=O)N2CCCOC2CNC(=O)C(=O)NCCCn2ccnc2)cc1 (stereo not drawn) | -12% | 6% | 79µM* | 5% | 20%
CCOC(=O)c1c(C)[nH]c(C)c1C(=O)CN1C(=O)NC2(CCCCCC2)C1=O | -16% | 22µM* | 9% | 13% | 20%
CCc1ccc(C2c3c(oc4ccc(F)cc4c3=O)C(=O)N2CCc2ccc(OC)cc2)cc1 (stereo not drawn) | -11% | -3%[59 µM] | -2% | · | 19%
CCOc1ccc(OCc2cccc(C(=O)Nc3ccc(CN4CCCCC4)cc3)c2)cc1 | ? | 20µM* | ? | -11% | ?
CCC1CN(C(=O)N2CCC(C(=O)Nc3cc(C)ccc3C)CC2)c2ccccc2O1 (stereo not drawn) | ? | -38%[59 µM] | 79µM* | · | 10%
COc1cc(C(=O)NCc2ccc3c(c2)CCN3C(=O)c2ccncc2)cc(OC)c1OC | -8% | 1%[59 µM] | -2% | · | 6%
C=CCN(CC=C)CCOc1cccc2ccccc12 | 20µM* | 11µM* | 50µM* | 3% | ?
Cc1c(N2C(=O)/C(=C3/C(=O)N(C)c4ccccc43)SC2=S)c(=O)n(-c2ccccc2)n1C | -4% | ? | 3% | 10% | 25%
CNc1ncnc2ccc(-c3c(C)noc3C)cc12 | · | 2%[12.7 µM] | ? | -5% | ·
N#CC1=C(N)C(C#N)(C#N)C(c2ccncc2)C2CN(C(=O)OCc3ccccc3)CC=C12 (stereo not drawn) | -9% | 16µM* | -3% | 22%[11.4 µM] | 58%
O=C(c1cc(-n2cnnc2)ccc1Cl)N1CCN(c2nc(-c3ccccc3)cs2)CC1 | 56µM* | 6% | -2% | 6% | ?
O=c1cc(O)n(-c2ccc(F)cc2)c(=S)[nH]1 | -3% | 32µM* | -1% | · | 33%
CCCSCCCNC(=O)CN1C(=O)CCn2nc(-c3cn(C)c4ccccc34)cc21 | ? | -23%[59 µM] | -27% | · | 10%[57 µM]
COc1ccc2nc(-c3ccco3)c(-c3ccco3)nc2c1 | ? | ? | 50µM* | · | -19%
COc1cc(C)ccc1OCCSc1nc2ccc(NC(=O)c3ccco3)cc2s1 | -21% | ? | -33% | · | 10%
Cc1ccc([N+](=O)[O-])cc1Nc1nc(N2CCCC2)nc(N2CCCC2)n1 | ? | 0%[0.501 µM] | 6% | -8%[2.29 µM] | -9%
CCOC(=O)C1=C(C)N=c2s/c(=C/c3cccc([N+](=O)[O-])c3O)c(=O)n2C1c1ccc(OC)cc1OC (stereo not drawn) | 11µM* | 7.1µM* | 5µM* | ? | 7.1µM*
N=c1c(C(=O)NCC2CCCO2)cc2c(=O)n3ccccc3nc2n1CCCO (stereo not drawn) | -15% | -27%[59 µM] | 0% | · | 36%
Cc1cccc(OCC(=O)N2CCC(c3nc4ccccc4o3)CC2)c1C | 2% | 2%[59 µM] | 0% | · | 29%
CCC(C)NCCC(=O)Nc1ccc(Cl)c(S(=O)(=O)Nc2ccc(Cl)cc2)c1 (stereo not drawn) | -19% | -41% | -22% | -4% | -4%
O=c1cc(-c2ccc(O)cc2)oc2c(O)c(O)c(O)c(O)c12 | 40µM* | 20µM* | 45µM* | 3.2µM* | ?
CC(=O)Nc1ccc(NS(=O)(=O)c2ccc3c(c2)n(C)c(=O)n3C)cc1 | -8% | 3% | 79µM* | 5% | 49%
CC(C)(NO)/C(=N/O)c1ccc(Br)cc1 | 28µM* | 32µM* | ? | 2% | 1%
Cc1ccc2nc(SCC(=O)c3ccc4c(c3)NC(=O)CO4)[nH]c2c1 | -4% | · | -3% | 4% | 20%
Nc1ccccc1Nc1cc(-c2ccccc2)[nH]n1 | 50µM* | 40µM* | 40µM* | -21% | ?
Cc1c(C)n(Cc2ccccc2)c2ccc(C(=O)NCC(C)c3ccccc3)cc12 (stereo not drawn) | ? | -33%[59 µM] | -12% | · | -6%
